# Compound activity (PubChem BioAssay)
# KLF5 inhibitor: suppresses KLF5 promoter-driven expression; inhibition, % at 5 µM; hit rate 0.23% among 290,000; DLD-1 KLF5 promoter-luciferase reporter, luminescence; AID 1700;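 active = inhibition above a per-plate limit of that plate's mean compound inhibition plus 3 SD, cut at about 60% in these data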;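 note: 0% = DMSO wells and 100% = LY294002 at 200 µM; higher means less KLF5 promoter-driven luciferase light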
# DNA FID counter: counter-screen for HCV NS3 helicase inhibitors: DNA intercalator displacement. inhibition, % at 7.9 µM. hit rate 0.17% among 290,000. DNA fluorescent intercalator displacement, fluorescence; in the data active = inhibition above about 37%;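 note: 0% = vehicle and 100% = reference compound; higher means more ethidium bromide displaced from hairpin DNA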
# GPR7 antag: antagonists of human GPR7 (neuropeptides B/W receptor 1). P48145. GPR7-expressing cells, fluorescence antagonist assay. inhibition, % at 4.4 µM. hit rate 1.1% among 290,000. AID 1861; in the data active = inhibition above about 16%, passing the limit was not always enough;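 note: cells stimulated with the agonist NPW; 0% = agonist with vehicle and 100% = vehicle without agonist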
# Target sequence (P48145 whole entry, looked up): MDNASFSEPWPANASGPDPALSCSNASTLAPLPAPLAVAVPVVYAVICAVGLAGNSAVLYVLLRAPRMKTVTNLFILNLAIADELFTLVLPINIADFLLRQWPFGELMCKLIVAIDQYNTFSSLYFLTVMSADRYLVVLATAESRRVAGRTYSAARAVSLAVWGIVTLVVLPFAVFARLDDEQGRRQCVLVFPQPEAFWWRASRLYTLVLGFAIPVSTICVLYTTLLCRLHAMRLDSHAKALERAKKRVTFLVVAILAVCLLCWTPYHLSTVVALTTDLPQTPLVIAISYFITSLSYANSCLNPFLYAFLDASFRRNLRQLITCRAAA
# IEC-6 tox: kills IEC-6 intestinal cells in KLF5 counter-screen | IEC-6 cytotoxicity, luminescence viability | inhibition, % at 5 µM | hit rate 0.78% among 290,000; in the data active = inhibition above about 22%;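 note: 0% = plate median of test compound wells and 100% = cytotoxic reference compound wells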
# BaF3 tox: counter-screen for JAK2V617F inhibitors: parental Ba/F3 viability inhibitors; CellTiter-Glo ATP luminescence; inhibition, % at 5.6 µM; hit rate 1.1% among 220,000; AID 1486;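 active = inhibition above a per-campaign cutoff, the mean inhibition of all tested compounds plus 3 SD, cut at about 27% in these data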;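 note: 0% = DMSO wells and 100% = JAK Inhibitor I control wells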
# Ba/F3 V617F tox: loss of viability in JAK2V617F-driven Ba/F3 cells; Ba/F3 EpoR-JAK2V617F viability, ATP luminescence; inhibition, % at 5.6 µM; hit rate 1.1% among 220,000; AID 1446;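 active = inhibition above the campaign mean plus 3 SD over all tested compounds, cut at about 24% in these data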;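 note: cytokine-independent growth of Ba/F3 cells driven by EpoR plus mutant JAK2; 0% = DMSO-treated cells and 100% = JAK inhibitor I control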
# * hit, by the source's call; x = no result given. Sampled rows, rich in hits. Any-hit rate of the full collection: about 2.6%.
SMILES,KLF5 inhibitor,DNA FID counter,GPR7 antag,IEC-6 tox,BaF3 tox,Ba/F3 V617F tox
Cc1ccc(S(=O)(=O)c2nc(-c3ccco3)oc2N2CCC(C)CC2)cc1,-12,-34,-17,-2,x,x
Fc1ccc(NC(=S)N2CCCN(c3ccc(C(F)(F)F)cn3)CC2)c(F)c1,-8,-14,10,-6,33*,35*
Nn1cnnc1N/N=C/c1cccc(Cl)c1Cl,-39,1,-17,-5,x,x
CC(=O)OCCCCCCCCCCC[N+]1(C)CCCCC1,-4,12,-5,-4,51*,25*
Cc1ccc(Cl)cc1N1CCN(C(=O)c2ccc3nc[nH]c3c2)CC1,-10,-17,2,4,8,5
COc1ccc(NC(=O)C2=Cc3cccc(OC)c3OC2)cc1,-170,-12,20*,-1,2,0
CN1CCN(S(=O)(=O)c2ccc(NC(=O)c3ccc(Br)s3)cc2)CC1,-39,10,18*,-6,4,0
COc1ccc(-n2cc(CNC3CCN(C)CC3)c(-c3cccc(F)c3)n2)cc1,-33,42*,13,9,5,10
COc1ccc(N2CCC(CNC(=S)Nc3ccc(C)cc3C)C2)cc1 (configuration not stated),-28,11,-11,3,-3,3
Cc1nn(-c2ncc(C(F)(F)F)cc2Cl)c(=O)n1-c1cccc(F)c1,-7,0,2,-3,2,0
COc1cccc2sc(NN)nc12,-18,0,7,10,2,2
CC1(C)CC(=O)C=C(NNC(=O)OC(C)(C)C)C1,7,0,-7,4,5,0
CCCCCn1c(=O)[nH]c2cc(C(=O)NCCN3CCOCC3)ccc2c1=O,-38,-2,-8,4,2,2
CC(=O)CC(=O)NC(=NC1CCCCC1)Nc1nc(C)cc(C)n1,-22,-8,21*,0,4,7
CCCCN(C)CCCNC(=O)CN1C(=O)COc2ccc(S(=O)(=O)N3CCOCC3)cc21,-18,5,-9,-5,x,x
COc1cccc(OCc2cc(C(=O)N3CCCC3c3ccccn3)no2)c1 (configuration not stated),-96,-33,-13,7,x,x
C/C(=N/NC(=O)c1ccco1)c1cccc(NC(=O)c2ccc(C)o2)c1,-119,-4,-7,3,-1,0
CC(C)C(=O)NC(c1cccs1)c1cc([N+](=O)[O-])c2cccnc2c1O (configuration not stated),-17,-9,-2,-2,8,3
C#CC[N+]1(CC#Cc2cccc3ccccc23)CCOCC1,-16,6,-4,1,50*,81*
COc1ccc(C(=O)N2CCN(C(=O)c3cc(OC)c(OC)c(OC)c3)CC2)cc1,1,-12,-9,-7,5,-3
O=S1(=O)N=C(N2CCN(Cc3ccccc3)CC2)c2ccccc21,-5,1,3,9,60*,-4
C/C(=N\NC(=O)c1nnn(-c2nonc2N)c1C)c1ccc(-c2ccccc2)cc1,-12,-13,20*,-2,x,x
Nc1ccn([C@@H]2O[C@H](CO)[C@@H](O)C2O)c(=O)n1 (some centres not stated),29,-1,-7,93*,72*,75*
CC(C)NC(=O)C(=O)NCc1ccccn1,-12,-13,-5,-2,-2,0
CCOc1ccccc1N(CC(=O)N1CCC(C(N)=O)CC1)S(=O)(=O)c1ccc(SC)cc1,-20,-36,2,-1,x,x
SMILES,KLF5 inhibitor,DNA FID counter,GPR7 antag,IEC-6 tox,BaF3 tox,Ba/F3 V617F tox
COc1ccc(C2=NN(CC(=O)Nc3ccccc3C)C(=O)CC2)cc1,9,-11,-10,2,57*,-1
C#CCOCCOCCOCCNc1nc(N2CCN(C(=O)[C@H]([C@@H](C)CC)n3cc([C@@H](N)Cc4ccc(O)cc4)nn3)CC2)nc(N2CCN(C(=O)[C@H](CCCCN)n3cc([C@@H](N)C(C)CC)nn3)CC2)n1 (some centres not stated),-15,43*,-4,-2,-3,1
CCc1ccccc1NC(=O)C1CCCN(c2nccc(C)n2)C1 (configuration not stated),-9,-16,-14,-8,x,x
C#CCOCCOCCOCCNc1nc(N2CCOCC2)nc(N2CCN(C(=O)[C@H](CCCCN)n3cc([C@@H](N)C(C)CC)nn3)CC2)n1 (some centres not stated),-8,38*,-13,0,-2,2
Cc1ccc(C2c3c(-c4ccccc4O)n[nH]c3C(=O)N2Cc2ccncc2)cc1 (configuration not stated),4,-32,20*,5,13,6
C#CC[N+]1(CC#Cc2ccccc2)CCCC1,-11,0,-2,6,45*,40*
CCN(c1ccc(NC(=O)c2ccc(Cl)nc2)cc1)C(C)C,17,7,9,69*,69*,77*
